molecular target: WFDC12; experiment: pooled miR-30 sensor sort-seq; sequence = guide strand; settings: shRNA

Sequence | sensor-assay potency score (higher = more potent)
AACAACACTTCCTTTCCCCCAG | -0.813
AACTCCTTCCACAGCCACCAGG | -1.44
TGACACATCTTCATCCTTGTTT | 0.329
TGCAGGTAACAACACTTCCTTT | -1.24
TTGTCAGCTGGGCAAACCCCTG | -1.97
TCCTCCTTCTTCCAGTTCCTTC | -1.8
ATGGCCTTGACACATCTTCATC | -1.78
AAGAACGAGAGACACCATGAGG | -1.13
TTGACACATCTTCATCCTTGTT | -1.2
TTTAACTCCTTCCACAGCCACC | -1.29
TGGTCTGTGTGACACTGGGGAG | -1.92

molecular target: WFDC5; experiment: as above; settings: shRNA

Sequence | sensor-assay potency score (higher = more potent)
TCTGTAGCAGCACTTCCTGGTC | -0.738
TCTGAGTCCTTGTGACACAGGT | -0.214
TCAAGGGACACTGGCTGTCTTC | -1.2
TGTCTTCCACGCACTGGTCAGG | -1.15
TGGCTGTCTTCCACGCACTGGT | -0.871
TGACACAGGTGGTTCATGGGGC | 0.531
TTTTTGCCCGAGCAGTCTGAGT | -1.7
TTCCTGGTCAAGGGACACTGGC | -1.55
TTTTGGTGGAGGAAGCAGCATG | -0.976
TCTTCCTGCCAAAGACAGCAGG | -1.27
TGTAGCAGCACTTCCTGGTCAA | 0.234
AGTCCTTGTGACACAGGTGGTT | -1.67

molecular target: WFDC8; experiment: as above; settings: shRNA

Sequence | sensor-assay potency score (higher = more potent)
TTGTCCATCCTTAACAATTAAC | -1.71
TTAACAATTAACATGCAGGCCG | -0.341
ATCTGTGTTACATGAGTCCGGA | -0.285
TTGTGTTTGATCTTCTTGGTCA | 0.398
TTTTTGACTGTCCAGGCCCTGG | -1.19
TCTCTTTGGGACATAACCCTGG | -0.176
TACATTTCAGTCCACAATGTGA | -1.04
TTGGGTTTATCAATCTTGGTAC | 0.104
TAACAATTAACATGCAGGCCGT | -0.862
TGGATTCACAACATTTGTCTGT | -0.069
AAACCTTTTTTGACTGTCCAGG | -1.14
TATTTGAAGGGTGTGCAGCGGT | -0.17

molecular target: WFIKKN1; experiment: as above; settings: shRNA

Sequence | sensor-assay potency score (higher = more potent)
AAGAACTTGAGGCCCATCTTGT | -0.385
TTGTAGAGCACCAGCTGCCCGA | -1.47
TTCTTGACGCGCTTCTCGCTGG | -0.797
TCGTAGGTCTCAAAGCCGCGGG | -1.25

Reference: the OligoGym collection
